Among all 400,000 compounds or so, about 2,100 (0.53%) were called active. Another 14% or so got no clear call; they are omitted. How the calls were made is not given here. The entries come from a sample that favours actives as a whole.

Ataxin-2 (Homo sapiens), sequence (Q99700 whole entry): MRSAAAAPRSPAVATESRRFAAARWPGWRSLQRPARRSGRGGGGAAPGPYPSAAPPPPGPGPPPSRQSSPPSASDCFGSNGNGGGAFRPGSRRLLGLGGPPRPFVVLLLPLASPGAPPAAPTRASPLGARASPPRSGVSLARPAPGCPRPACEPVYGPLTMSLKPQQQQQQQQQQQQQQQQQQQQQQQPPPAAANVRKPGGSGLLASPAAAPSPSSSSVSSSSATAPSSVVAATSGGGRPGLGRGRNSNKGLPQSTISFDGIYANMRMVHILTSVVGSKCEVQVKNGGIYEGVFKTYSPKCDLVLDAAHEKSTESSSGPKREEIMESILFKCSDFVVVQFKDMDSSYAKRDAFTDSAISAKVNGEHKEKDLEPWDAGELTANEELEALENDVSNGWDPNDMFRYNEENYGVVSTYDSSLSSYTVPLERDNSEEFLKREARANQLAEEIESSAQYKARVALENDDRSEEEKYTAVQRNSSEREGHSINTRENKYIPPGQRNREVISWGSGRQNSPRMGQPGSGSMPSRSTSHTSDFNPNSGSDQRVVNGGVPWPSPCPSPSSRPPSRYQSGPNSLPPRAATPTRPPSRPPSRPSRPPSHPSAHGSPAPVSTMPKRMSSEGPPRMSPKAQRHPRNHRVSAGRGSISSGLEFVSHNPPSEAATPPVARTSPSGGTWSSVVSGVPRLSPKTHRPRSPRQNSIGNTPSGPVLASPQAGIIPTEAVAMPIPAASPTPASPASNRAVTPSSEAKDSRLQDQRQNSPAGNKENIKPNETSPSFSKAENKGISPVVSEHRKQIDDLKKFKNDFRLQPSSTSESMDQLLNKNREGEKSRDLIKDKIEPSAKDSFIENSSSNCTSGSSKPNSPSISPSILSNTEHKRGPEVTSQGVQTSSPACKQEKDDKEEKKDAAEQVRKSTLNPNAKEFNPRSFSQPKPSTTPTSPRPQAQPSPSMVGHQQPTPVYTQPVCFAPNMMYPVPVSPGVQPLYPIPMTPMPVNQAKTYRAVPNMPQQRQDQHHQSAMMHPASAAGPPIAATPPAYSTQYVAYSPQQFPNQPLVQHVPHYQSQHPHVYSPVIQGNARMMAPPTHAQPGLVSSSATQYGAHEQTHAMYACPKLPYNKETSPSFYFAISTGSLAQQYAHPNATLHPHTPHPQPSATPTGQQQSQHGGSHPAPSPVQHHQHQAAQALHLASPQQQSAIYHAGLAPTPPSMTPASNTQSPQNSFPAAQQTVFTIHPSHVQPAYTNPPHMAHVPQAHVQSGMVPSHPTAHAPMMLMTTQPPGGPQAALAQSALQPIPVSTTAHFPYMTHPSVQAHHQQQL

The assay concerns the target Ataxin-2 (Homo sapiens) (UniProt Q99700). As to the kind of experiment: qHTS for Inhibitors of ATXN expression. The format is functional.
In the case of `CC1Cc2ccccc2N1C(=O)COC(=O)c1ccc(N(C)C)cc1` (centres undefined), the Potency result was “inactive”.

In the case of `CCN(CCCn1c(=S)[nH]c2ccc(N3CCOCC3)cc2c1=O)c1ccccc1`, the Potency entry was “inactive”.

Regarding `Cc1cc(C)c(C#N)c(SCc2ccc(F)cc2)n1`, the Potency entry was “inactive”.

In the case of `CC(Sc1nnc(-c2cccnc2)o1)C(=O)NC1CCCCC1` (centres undefined), the Potency entry was “inactive”.

For the molecule `CCCC(/C=C/c1ccc(OC(C)=O)cc1)=C1/c2ccccc2C(=O)N1c1ccccc1`, the Potency result is “inactive”.

`Cc1sc2nc3ccc(NCc4ccco4)nn3c(=O)c2c1C`: the Potency result was “inactive”.

Regarding `Cc1c(O)ccc2c(CN3CCN(Cc4ccccc4)CC3)cc(=O)oc12`, the Potency result is “inactive”.

In the case of `c1ccc(C2=NN(c3ccccc3)CC2)cc1`, the Potency entry was “inactive”.

For `O=C(CCn1c(=S)oc2ccccc21)Nc1ccccc1F`, the Potency entry is “inactive”.

For the molecule `Cc1c(C#N)c2n(c1C)CCCC(=O)N2`, the Potency result was “inactive”.

With `COc1cc(/C=C2\COC/C(=C\c3ccc(O)c(OC)c3)C2=O)ccc1O`, the Potency is 31.6 µM (active).

With `CC(C)(C)c1ccc(SC2=C[C@@]3(O)CC[C@@H](O)[C@@](Sc4ccc(C(C)(C)C)cc4)(C2=O)[C@H]3O)cc1`, the Potency is 25.1 µM (active).

Take `Cc1cc(C)cc(NC(=O)c2sc3nc(C)cc(C)c3c2N)c1`: the Potency entry was “inactive”.

For the molecule `COc1cc(/C=C(/C#N)c2nc3ccccc3[nH]2)ccc1OCC(=O)Nc1ccccc1C(C)C`, the Potency entry is “inactive”.

`CCC(C)NC(=O)c1sc2nc(C)c(C(=O)Nc3ccc(C)cc3C)c(-c3ccccc3Cl)c2c1N` (centres undefined): the Potency result was “inactive”.

Consider `CCN(CC(=O)Nc1ccc(NC(C)=O)cc1)C(=O)CSC(=S)N1CCCC1`, for which the Potency is 3.55 µM (active).

Take `CCN(CCCNC(=O)c1cc2cc3ccc(OC)cc3nc2s1)c1cccc(C)c1`: the Potency was 39.8 µM (active).

Turning to `O=C(Nc1nnc(C(F)(F)F)s1)c1c(F)cccc1F`, the Potency entry was “inactive”.

Turning to `COc1ccc2ccc3cccc[n+]3c2c1`, the Potency result was “inactive”.

On to `CCN1C(=O)c2ccc(C(=O)Nc3cccc(C(=O)O)c3)cc2C1=O`, for which the Potency result was “inactive”.

For `Cc1c(N(C(=O)Cc2cccs2)C2(C(=O)NC3CCCC3)CCCCC2)c(=O)n(-c2ccccc2)n1C`, the Potency result is “inactive”.

As for `O=C(O)c1cc(-c2ccc(-c3ccc(F)cc3)o2)nc2ccccc12`, the Potency result is “inactive”.

For `O=C1N=C(N2CCN(c3ccccc3)CC2)S/C1=C/c1ccco1`, the Potency result was “inactive”.

With `CN(C(=O)COC(=O)c1nnc(O)c2ccccc12)c1ccccc1`, the Potency entry is “inactive”.

On to `O=C(CSc1nc(-c2ccccc2)[nH]c1-c1ccccc1)Nc1ccc2c(c1)OCCO2`, for which the Potency was 39.8 µM (active).

`COc1ccccc1[C@@H]1C(c2ccccc2)=NN(c2ccccc2)[C@H]1C(=O)N1CCOC1=O`: the Potency entry was “inactive”.

With `Cc1ccc2nc3c(cc(C(=O)NCC4CCCO4)c(=N)n3CCCOC(C)C)c(=O)n2c1` (centres undefined), the Potency entry was “inactive”.

Regarding `C=CCC[C@@H](Cc1ccc(F)cc1)C(=O)OC[C@H](Cc1c[nH]c2ccccc12)NC(=O)[C@@H](CC=C)CC(=O)NCCO`, the Potency was 39.8 µM (active).

On to `CCOC(=O)/C(C#N)=C1\CC2CCC1(C)C2(C)C` (centres undefined), for which the Potency entry was “inactive”.

For the origin of these results see ChEMBL document CHEMBL1201862, “PubChem BioAssay data set” (2004).
